Hits are enriched below; roughly 6.2% of the tested compounds scored in any of these assays.
FMDV inh = foot and mouth disease virus antiviral activity; FMDV antiviral cell-based qHTS; Potency, µM (series often up to 57.9 µM), hits mostly inhibitors; 410,000 compounds, 1.2% hits; AID 1159524; calls by dose curve; tested in HEK293T cells; note: read-out not given here; nearly all actives have a fitted effect of over 45% in size
HCMV inh = blocks human cytomegalovirus replication; HFF cells, HCMV-luciferase reporter, 72 h; hits give low values; 410,000 compounds, 4.5% hits; activity change, negative = inhibition, % at 57.5 µM; AID 1259415; in the data active = activity change below about -60%; inconclusive = no clear call, values can overlap the other calls; inactive = above about -39%
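Human foreskin fibroblasts infected with luciferase-reporter HCMV at MOI 1 PFU/cell, compounds at two doses. Luciferase measured 72 h post infection; normalized to buffer-only basal and Salinomycin (10uM) controls.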
Lassa entry inh = blocks Lassa virus binding to or entry into cells | Lassa virus pseudotype entry inhibition, cell reporter | Potency, µM (titrated, usually from 37.9 µM), usual class: inhibitors | 300,000 compounds, 1.2% hits | AID 540256; calls by dose curve; tested in HEK293 cells; note: nearly all actives have a fitted effect of over 50% in size
Marburg entry inh = inhibitors of Marburg virus binding or cell entry. Marburg virus pseudotyped entry inhibition, cell reporter. Potency, µM (series often up to 37.8 µM), usual class: inhibitors. 300,000 compounds, 1.8% hits. AID 540276; calls by dose curve; tested in HEK293 cells
A number is an active result; . = inactive; ? = inconclusive; / = no result given; ! = a repeat was not active.

SMILES	FMDV inh	HCMV inh	Lassa entry inh	Marburg entry inh
Cc1ccc2c(c1)-c1c(ssc1=S)C(C)(C)N2C(=O)CSc1nncn1C	?	.	?	?
CC(C)c1nc2n(n1)C1(CCCCC1)[C@@H]1CCCC[C@@H]1N2	.	.	.	.
CCC(NC(=O)c1cc(COc2cncc(Cl)c2)on1)c1ccc(C)cc1 (configuration not stated)	.	-99.2	.	?
CCCC(c1nnnn1CC1CCCO1)N1CCN(c2cc(Cl)ccc2C)CC1 (configuration not stated)	?	.	?	?
CCC1CCCCN1C(=S)NN=C(C)c1ccccn1 (configuration not stated)	/	-98	/	/
CCc1ccccc1NC(=O)Nc1ccc(F)cc1	.	.	?	.
COc1ccc(C(O)c2nc3ccccc3n2C)cc1OC (configuration not stated)	?	-88.4	.	?
O=C(Nc1ccc(F)c(Cl)c1)c1cc(C2CCCN(S(=O)(=O)c3ccccc3)C2)on1 (configuration not stated)	.	-69.5	/	/
CC(=O)N/C(=C\c1ccccc1)C(=O)OCC(=O)c1ccccc1	.	.	.	?
COc1cc(C2c3c(n[nH]c3C)C(=O)N2c2ccc(C)cc2)ccc1O (configuration not stated)	.	?	.	.
Cc1ccc(CNC(=O)CN2CCCN(Cc3ccc(F)cc3)S2(=O)=O)cc1	.	.	11.2µM	/
COC(=O)C(C(=O)OC)[C@H]1c2ccccc2[C@@H]2C(=C[C@@H](C)[C@H]3C(=O)N(c4ccccc4)C(=O)[C@H]32)N1C(=O)OC	/	/	/	.
O=C(Nc1ccc2nc3n(c(=O)c2c1)CCCC3)c1cncc(Br)c1	.	-63	/	/
Oc1c(CNc2ccccc2)cc(COCc2ccccc2)c2cccnc12	?	-100	/	/
O=C1C(Cl)=C(NCCN2CCOCC2)C(=O)c2ccccc21	.	.	?	?
CCc1c(C#N)c(SCCC(=O)Nc2cccc(OC)c2)nc2c1C(=O)CC(C)(C)C2	.	.	.	.
CC(C)(C)c1ccc(Cn2cnc(-c3ccc([N+](=O)[O-])cc3)c2)cc1	.	.	8.9µM	?
Cn1c(=O)c2c(nc(SCCN3CCOCC3)n2Cc2ccccc2)n(C)c1=O	.	.	.	1.1µM
CCc1ccc(CN2CCc3nc(Nc4ccccc4)ncc3C2)cc1	.	.	.	/
CCOc1ccc(NCc2cccn2-c2nnc(N3CCC(C(=O)NCCCN4C(C)CCCC4C)CC3)s2)cc1 (configuration not stated)	.	?	.	?
CCc1ccc(CNC(=O)Cn2nc(C)n3c(cc4cc(C)ccc43)c2=O)cc1	.	.	/	.
Cc1ccc2c(C)nc(/N=C(\N)NC(=O)N3c4ccccc4Sc4ccccc43)nc2c1	.	?	.	?
CCOc1ccccc1OCC(=O)Nc1nnc(COC)s1	.	-102	.	.
CCC(=O)Oc1ccc(C(=O)Nc2ccc3c(c2)OCO3)cc1	.	-102.8	?	?
CCCCNC(=O)C1(C)CCC(=O)N1C1CC1 (configuration not stated)	.	.	/	/
SMILES	FMDV inh	HCMV inh	Lassa entry inh	Marburg entry inh
CCCCc1nn2c(=O)cc(COC(=O)c3cccc(NC(=O)c4cccs4)c3)nc2s1	.	.	.	/
CO[C@H]1[C@H](NC(=O)c2ccsc2)c2ccccc2C12CCN(Cc1cc(Cl)ccc1O)CC2	.	/	/	/
CC(C)(C)OC(=O)N1CCC(c2c(C(=O)NCCN3CCCC3)cnn2-c2ccc(Cl)cc2)CC1	.	.	.	/
COc1cccc(-c2cc3c(Nc4cccc(F)c4)nccc3[nH]2)c1	/	.	/	/
CCCCCCNC(=O)O[C@H]1Cn2c(=O)n(CCCCCC)c(=O)n2[C@@H]2CN(S(=O)(=O)c3ccc(C)cc3)C[C@]12O	?	-103	/	/
CCc1ccc2[nH]c(=O)c(CN(Cc3ccc4c(c3)OCO4)Cc3nnnn3C3CCCC3)cc2c1	?	.	8.2µM	?
CN[C@H]1CCc2cc(OC)c(OC)c(OC)c2-c2ccc(OC)c(=O)cc21	.	-95	/	/
COC(=O)N1C[C@H](OCc2cn(-c3cc(Cl)cc(Cl)c3)nn2)[C@H](OCc2cn(-c3cc(Cl)cc(Cl)c3)nn2)C[C@@H]1c1ccccc1Br	/	.	/	/
O=C(NCc1ccco1)c1ccc(Cn2c(=O)c3ccccc3n(Cc3cccc(Cl)c3)c2=O)cc1	.	.	.	?
CCCN(CCC)C(=O)c1ccc2c(=O)n(Cc3ccco3)c(=S)[nH]c2c1	.	-90	.	.
Cc1ccc(C)c(N2CCN(C(=O)CCS(=O)(=O)c3ccc4c(c3)NC(=O)CO4)CC2)c1	.	-73.2	/	/
COC(=O)C1=C(C(=O)OC)C2OC1c1cc3ccccc3cc12	28.2µM	.	.	?
Cc1ccc(Nc2nc(N)c([N+](=O)[O-])c(N3CCCC(C)C3)n2)cc1C (configuration not stated)	?	-61.9	.	2.24µM
CC1CCCN(CCCNC(=O)c2ccc3c(c2)N(Cc2ccc(Cl)cc2)C(=O)c2ccccc2S3(=O)=O)C1 (configuration not stated)	.	-100.2	?	?
Cc1onc(-c2ccccc2)c1C(=O)NC(=S)NNC(=O)c1ccc(O)cc1	?	.	?	?
Cc1cccc(N2CCC(N3CCN(C4CCCCC4)C(CCO)C3)CC2)c1C (configuration not stated)	?	-75.3	.	?
O=C(NCCN1CCN(C(=O)c2ccc(Br)cc2)CC1)c1ccc(Br)cc1	?	-66.3	.	.
CCc1ccccc1NC(=O)Cn1nnc(C(=O)OC)c1C(=O)OC	.	.	.	.
O=S(=O)(c1ccccc1)c1ncc(C(F)(F)F)cc1Cl	11.2µM	.	?	?
NC1(C#Cc2ccc3oc(=O)c(-n4cc(C5(O)CCCCC5)nn4)cc3c2)CCCCC1	.	.	/	/
CC(C)c1noc(-c2ccccc2OCC(=O)Nc2ccc([N+](=O)[O-])cc2)n1	.	.	.	.
CCOCC(=O)N1CCN(c2cccc(Cl)c2)CC1	.	?	.	?
CC(C)CON=C1C[C@@H](O)[C@@H](O)[C@@H]2[C@H]3C(=O)N(C[C@@H]4CCCO4)C(=O)[C@@H]3CC[C@H]12	/	/	/	.
O=C(/C=C/Nc1ccccc1Br)c1ccccn1	2.24µM	-85.4	1.12µM	?
O=C1CN(S(=O)(=O)c2ccc(Cl)cc2C(F)(F)F)CCN1	.	-60	.	.
SMILES	FMDV inh	HCMV inh	Lassa entry inh	Marburg entry inh
Cc1onc(-c2ccccc2)c1C(=O)NC(=S)NNC(=O)c1ccc(O)cc1O	.	-95.3	2.51µM	?
CCOC(=O)[C@@]1([C@@H](NC(=O)OC)c2ccco2)CCCC1=O	/	/	/	.
CCOC(=O)N1CCc2c(sc3c2c(=O)n(-c2ccccc2C(F)(F)F)c(=O)n3Cc2ccccc2C)C1	.	-100.7	.	.
COc1cccc(CNC(=O)c2c(OC)cc(=O)n3c2CCN(C(=O)C2=C(C)OCCO2)CC3)c1	.	/	/	/
CCOC(=O)N1CCN(Cc2nc3cc(NC(=O)CC(C)C)ccc3n2C)CC1	.	.	/	/
N/C(Cc1ccc(Cl)cc1)=N\OC(=O)c1ccccc1	.	.	?	13µM
COc1ccc(-c2noc(CSc3nnc(Cc4ccccc4)n3-c3ccccc3)n2)cc1OC	.	.	6.31µM	.
CNC[C@H](O)c1ccc(O)c(O)c1	.	.	.	.
C=CCOc1c(Cl)cc(C(=S)N2CCCC2)cc1OCC	.	-76	?	.
CC(C)c1cnc2c(c1SCC(=O)Nc1ccccc1C(F)(F)F)c(=O)n(C)c(=O)n2C	.	.	.	/
Cc1[nH]c2ccccc2c(=O)c1C(=O)/C=C/c1ccccc1	13µM	-97	/	/
CS(=O)(=O)CC[C@H](C(=O)n1nnc2ccccc21)N1C(=O)c2ccccc2C1=O	/	/	/	.
CCOc1cc(S(=O)(=O)NCCc2c(C)[nH]c3ccc(C)cc23)ccc1Br	.	.	.	.
CCN(Cc1ccccc1)C(=O)Cn1c(=O)n(Cc2ccccc2)c(=O)c2c1c1cc(OC)ccc1n2C	.	.	.	.
